From PubChem BioAssay (NCATS)
Activity calls are given as the source filed them. The call rests on the fitted dose curve; in most records, active means well fitted curve in the direction sought with a large enough effect; inconclusive means small, poorly fitted or top-dose-only effect, or another doubt; inactive means no such curve, though single readings can be large or run the other way.

The molecules below were run against Hexokinase-4 (Homo sapiens) + Glucokinase regulatory protein (Homo sapiens) (UniProt P35557+Q14397) (assay: qHTS assay for inhibitors of recombinant human GCK-GKRP interaction: Diaphorase-coupled assay (AID 743205)). Details: G6PDH/diaphorase resorufin fluorescence; series mostly up to 57.5 µM; activity change, positive = activation: at the top concentration.
Excerpt: Glucokinase (GCK) is a glucose sensor in hepatocytes and pancreatic beta-cells. Hepatic GCK is regulated by glucokinase regulatory protein (GKRP), which is predominantly localized to the liver. GKRP binds to GCK inhibiting its activity in the fasting state while in the presence of glucose the GKRP is displaced. There is an additional layer of regulation by fructose 1-phosphate and fructose 6-phosphate, which inhibit and enhance the GCK-GKRP interaction, respectively. GCK plays a role in glucose homeostasis and there is an interest in the development of strategies to activate GCK to lower blood glucose levels in type 2 diabetes. To date the majority of effort has focused on direct activation of GCK and the assays developed herein look to activate GCK by inhibiting its binding to GKRP. A compound that inhibits the interaction of GCK with GKRP could be important for the treatment of diabetes and can also be used as a tool compound to further elucidate GCK-GKRP biology. To that end, we have developed a sensitive HTS biochemical assay where in GCK activity is coupled to G6PDH and Diaphorase to interrogate the GCK-GKRP interaction. This assay was screened against a small compound library to look for modulators of activity.
2 uL of substrate (columns 1-48) are dispensed into Greiner, black solid-bottom 1536-well assay plates. Compounds (23 nL) are then transferred via Kalypsys pin tool equipped with 1536-pin array (10 nL slotted pins, V&P Scientific, San Diego, CA). The library compounds are in columns 5-48 and columns 1-4 serve as controls with DMSO in columns 1 and 3 and 26 mM 1:1.5 fold serial of gluckokinase activator (GKA-EMD) in column 2 and 26 mM of the glucokinase activator (GKA-EMD) in column 4. Following addition of compound and a 20 minute incubation, 1 uL of enzyme mix (GST-GCK, FLAG-GKRP and diaphorase) is added to columns 1, 2, 4-48 and 1 uL of no enzyme mix (FLAG-GKRP and diaphorase) is added to column 3 and the fluorescent product resorufin generated from resazurin was monitored on a Viewlux (PerkinElmer, Shelton, CT, USA) with excitation at 525 nm and emission at 590 nm in kinetic mode where the plate was read every minute for 30 minutes. The final concentration of reagents in the reaction are 25 mM Hepes pH 7.6, 25 mM KCl, 2 mM MgCl2, 1.4 mM 2-mercaptoethanol, 0.025% BSA, 0.01% Tween-20, 0.15 mM NADP+, 5 mM glucose, 0.4 mM ATP, 4 U/ml G6PDH, 0.1 mM resazurin, 10 nM GST-GCK, 10 nM FLAG-GKRP, diaphorase (0.1 mg/mL). Data are normalized to DMSO-treated control columns with (maximum signal) and without (minimum signal) enzyme.

Chain of Hexokinase-4 (Homo sapiens) + Glucokinase regulatory protein (Homo sapiens) (P35557 whole entry, looked up): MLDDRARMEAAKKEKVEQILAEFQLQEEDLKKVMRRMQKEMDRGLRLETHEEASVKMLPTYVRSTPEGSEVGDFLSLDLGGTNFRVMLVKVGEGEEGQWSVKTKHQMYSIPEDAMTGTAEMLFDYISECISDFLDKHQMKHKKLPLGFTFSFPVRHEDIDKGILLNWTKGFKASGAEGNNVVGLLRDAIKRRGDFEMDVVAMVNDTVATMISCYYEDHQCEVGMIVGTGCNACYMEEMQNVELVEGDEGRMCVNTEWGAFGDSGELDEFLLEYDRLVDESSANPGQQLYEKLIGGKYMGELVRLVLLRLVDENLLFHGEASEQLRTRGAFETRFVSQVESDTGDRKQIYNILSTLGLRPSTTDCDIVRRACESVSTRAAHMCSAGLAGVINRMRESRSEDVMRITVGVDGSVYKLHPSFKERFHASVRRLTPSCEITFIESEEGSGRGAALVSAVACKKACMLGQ
Chain of Hexokinase-4 (Homo sapiens) + Glucokinase regulatory protein (Homo sapiens) (Q14397 whole entry, looked up): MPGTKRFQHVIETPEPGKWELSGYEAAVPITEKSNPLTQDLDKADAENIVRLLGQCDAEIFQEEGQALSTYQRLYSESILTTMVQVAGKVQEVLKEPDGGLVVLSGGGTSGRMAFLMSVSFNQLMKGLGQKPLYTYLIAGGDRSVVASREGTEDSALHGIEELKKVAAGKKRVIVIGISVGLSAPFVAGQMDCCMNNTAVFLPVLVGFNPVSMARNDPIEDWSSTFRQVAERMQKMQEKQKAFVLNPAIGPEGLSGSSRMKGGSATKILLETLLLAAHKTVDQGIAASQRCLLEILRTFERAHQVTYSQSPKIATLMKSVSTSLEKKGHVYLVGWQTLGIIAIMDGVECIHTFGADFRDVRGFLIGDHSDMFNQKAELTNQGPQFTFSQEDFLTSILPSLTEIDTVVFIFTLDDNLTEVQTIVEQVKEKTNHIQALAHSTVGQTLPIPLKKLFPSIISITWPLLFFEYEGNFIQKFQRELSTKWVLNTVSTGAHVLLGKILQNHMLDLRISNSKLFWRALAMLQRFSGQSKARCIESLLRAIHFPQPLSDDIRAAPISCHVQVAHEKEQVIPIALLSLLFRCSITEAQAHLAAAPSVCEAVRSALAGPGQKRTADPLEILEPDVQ

Structure (SMILES) | activity change, positive = activation
Clc1ccc(N2CCN(Cc3cc4ccccn4n3)CC2)cc1 | -3.43% (inactive)
O=S(=O)(c1cccc2c(I)cccc12)N1CCCNCC1 | -10.4% (inactive)
NS(=O)(=O)C#Cc1ccccc1 | -2.24% (inactive)
Cc1cc2c(cc1Cl)N(C(=O)Nc1ccc(Oc3cccnc3C)nc1)CC2 | -39.6% (inactive)
CN(C)c1nc2c(Br)c(Br)c(Br)c(Br)c2[nH]1 | -6.45% (inactive)
OC[C@H]1O[C@@H](n2cnc3c(Nc4ccccc4)ncnc32)[C@H](O)[C@@H]1O | 0.96% (inactive)
O=C1NC(=O)/C(=C/c2ccc3nccnc3c2)S1 | -1.19% (inactive)
C#CCN1C(C)=C(C(=O)OC)C(c2cccc([N+](=O)[O-])c2)C(C(=O)OCC)=C1C (stereo not given) | -1.51% (inactive)
CCCN(CC1CC1)c1nc(C)nc(Nc2c(Cl)cc(Cl)cc2Cl)c1Cl | 1.97% (inactive)
COc1ccc2c(c1)CCC1C2CC[C@@]2(C)C1CC[C@@H]2NCCCCCCN1C(=O)CCC1=O (stereo not given in full) | -1.06% (inactive)
CCCCCC(O)c1cccc(OCc2ccc3ccccc3n2)c1 (stereo not given) | -4.24% (inactive)
C=C[C@H]1CN2CC[C@@H]1C[C@@H]2[C@@H](O)c1ccnc2ccc(OC)cc12 | -3.25% (inactive)
CO/N=C(\C(=O)N[C@@H]1C(=O)N2C(C(=O)O)=C(COC(C)=O)CS[C@H]12)c1csc(N)n1 | -7.88% (inactive)
CCc1c(C(=O)NCCc2ccc(N3CCCCC3)cc2)[nH]c2ccc(Cl)cc12 | -1.08% (inactive)
CCCCC#Cc1nc(NC)c2ncn([C@@H]3O[C@H](CO)[C@@H](O)[C@H]3O)c2n1 | 2.2% (inactive)
O=C(/C=C/c1ccc(O)c(O)c1)OCCc1ccccc1 | -9.43% (inactive)
O=C(CCCCCN1CCN(c2ccccc2-c2ccccc2)CC1)NC1CCCc2ccccc21 (stereo not given) | -2.57% (inactive)
CCOC(=O)N1CCN(/[N+]([O-])=N/Oc2ccc([N+](=O)[O-])cc2[N+](=O)[O-])CC1 | -1.66% (inactive)
NC[C@H]1O[C@@H](n2cnc3c(N)ncnc32)[C@H](O)[C@@H]1O | 0.168% (inactive)
O=C(c1cc(O)c(O)c([N+](=O)[O-])c1)c1ccccc1F | 4.61% (inactive)

Structure (SMILES) | activity change, positive = activation
Oc1ccc(C2CNCc3sccc32)cc1O (stereo not given) | -23.3% (inactive)
CSc1nc(N)c2ncn([C@@H]3O[C@H](COP(=O)(O)OP(=O)(O)OP(=O)(O)O)[C@@H](O)[C@H]3O)c2n1 | -0.804% (inactive)
CN1CCc2cc(O)c(O)cc2C(c2ccccc2)C1 (stereo not given) | -11.1% (inactive)
CCCCCCCC/C=C\CCCCCCCC(=O)NCCO | -8.79% (inactive)
O=c1[nH]c2cc([N+](=O)[O-])c([N+](=O)[O-])cc2[nH]c1=O | -2.12% (inactive)
OCC1O[C@H]([S-])[C@H](O)[C@@H](O)[C@@H]1O.[Au+] (stereo not given in full) | -4.26% (inactive)
NCCCCCCCCCCN | -3.83% (inactive)
CCCCC/C=C\CC(O)/C=C/c1cccc(CC(O)CCCCO)n1 (stereo not given) | -2.78% (inactive)
NC(=S)c1ccc[n+]([C@@H]2O[C@@H](COP(=O)([O-])OP(=O)(O)OC[C@H]3O[C@@H](n4cnc5c(N)ncnc54)[C@H](OP(=O)(O)O)[C@@H]3O)C(O)C2O)c1 (stereo not given in full) | 2.23% (inactive)
NC(=O)C1=CN(C2OC(COP(=O)(O)OP(=O)(O)OC[C@H]3O[C@@H](n4cnc5c(N)ncnc54)[C@H](OP(=O)(O)O)[C@@H]3O)C(O)C2O)C=CC1 (stereo not given in full) | -18.6% (inactive)
C[C@@H](NC(=O)/C(C#N)=C/c1ccc(O)c(O)c1)c1ccccc1 | -14.5% (inactive)
Cc1ccc(C(=O)O[C@H](C(=O)O)[C@@H](OC(=O)c2ccc(C)cc2)C(=O)O)cc1 (tested in a mixture with another compound) | -2.66% (inactive)
Nc1nc(Nc2ccccc2)nc2c1ncn2[C@@H]1O[C@H](CO)[C@@H](O)[C@H]1O | 0.38% (inactive)
CC(C)CC(NP(=O)(O)O[C@@H]1O[C@@H](C)[C@H](O)[C@@H](O)[C@H]1O)C(=O)NC(Cc1c[nH]c2ccccc12)C(=O)O (stereo not given in full) | -0.948% (inactive)
CN1CC(=O)N/C1=N/C(=O)Nc1cccc(Cl)c1 | -3.33% (inactive)
COC1=C(OC)C(=O)c2ccccc2C1=O | -35.5% (inactive)
NCCCCC(=O)O | -2.3% (inactive)
C#C[C@]1(O)CC[C@H]2[C@@H]3CCC4=Cc5oncc5CC4(C)[C@H]3CCC21C (stereo not given in full) | -5.63% (inactive)
N#C/C(=C\c1ccc(-c2cc(Cl)ccc2Cl)o1)C(=O)Nc1cccc2ncccc12 | -22.3% (inactive)
Oc1cc2c(cc1O)CN(C(=S)NCCc1ccc(Cl)cc1)CCC2 | -8.41% (inactive)
